57 molecules from article PMC4336329 (PLoS ONE, 2015) can be followed below.

Out of some 310,000 compounds screened, about 14,000 (4.5%) showed an effect of 50% or more. Effects have a minus sign here. The entries come from a sample that favours strong results as a whole.
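Also: peak tail current of the secondary pulse compared with the same well before compound.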

The target in the test is human ether-à-go-go-related gene (hERG) potassium channel (human, UniProt Q12809). Briefly: primary screen, population patch clamp on CHO cells stably expressing hERG; higher = less effect of the substance.
Sequence of human ether-à-go-go-related gene (hERG) potassium channel (Q12809 whole entry, looked up): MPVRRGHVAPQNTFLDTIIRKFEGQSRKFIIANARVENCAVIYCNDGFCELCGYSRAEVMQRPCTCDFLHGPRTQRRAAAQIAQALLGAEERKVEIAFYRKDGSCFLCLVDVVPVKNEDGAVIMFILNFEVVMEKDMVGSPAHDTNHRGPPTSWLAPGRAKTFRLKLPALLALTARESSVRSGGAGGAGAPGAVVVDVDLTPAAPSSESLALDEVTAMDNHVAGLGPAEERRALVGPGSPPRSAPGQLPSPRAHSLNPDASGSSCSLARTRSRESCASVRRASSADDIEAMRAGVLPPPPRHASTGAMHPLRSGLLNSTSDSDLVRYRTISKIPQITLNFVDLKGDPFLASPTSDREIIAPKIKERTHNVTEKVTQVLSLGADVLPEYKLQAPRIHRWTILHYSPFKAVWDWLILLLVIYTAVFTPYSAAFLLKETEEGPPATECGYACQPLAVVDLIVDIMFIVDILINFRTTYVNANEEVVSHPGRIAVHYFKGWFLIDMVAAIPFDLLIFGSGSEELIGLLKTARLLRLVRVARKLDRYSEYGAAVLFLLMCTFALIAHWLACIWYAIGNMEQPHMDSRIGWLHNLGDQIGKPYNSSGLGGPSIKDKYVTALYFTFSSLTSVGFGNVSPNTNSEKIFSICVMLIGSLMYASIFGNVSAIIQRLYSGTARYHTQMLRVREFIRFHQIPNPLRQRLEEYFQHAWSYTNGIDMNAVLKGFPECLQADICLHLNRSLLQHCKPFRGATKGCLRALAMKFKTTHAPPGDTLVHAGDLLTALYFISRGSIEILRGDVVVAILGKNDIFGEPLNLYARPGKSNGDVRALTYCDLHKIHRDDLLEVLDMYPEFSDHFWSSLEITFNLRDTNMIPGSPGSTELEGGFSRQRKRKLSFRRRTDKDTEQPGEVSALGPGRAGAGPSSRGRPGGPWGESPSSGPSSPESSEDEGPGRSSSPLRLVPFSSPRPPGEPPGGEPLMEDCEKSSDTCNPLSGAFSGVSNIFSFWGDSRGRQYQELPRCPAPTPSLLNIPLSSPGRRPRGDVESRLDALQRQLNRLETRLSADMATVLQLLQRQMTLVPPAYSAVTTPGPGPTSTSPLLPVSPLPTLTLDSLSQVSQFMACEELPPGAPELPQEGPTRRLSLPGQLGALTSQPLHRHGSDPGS
For `CN(CC(=O)Nc1ccc(N2CCOCC2)cc1)C(=O)CCNC(=O)c1ccc(Br)cc1`, the “hERG current change (%, negative = inhibition) at 10uM” value worked out at 3.43%. Consider `Cc1nnc(NC(=O)CN2CCN(Cc3ccccc3Cl)CC2)s1`, for which the “hERG current change (%, negative = inhibition) at 10uM” value came to 6.08%. As for `CC1CN(C)C(C)CC1OC(=O)C(c1ccccc1)c1ccccc1` (stereo not drawn), the “hERG current change (%, negative = inhibition) at 10uM” value was -73.7%. Consider `CCc1ccc(N(C(=O)c2csnn2)C(C(=O)NC2CCCC2)c2cccnc2)cc1` (stereo not drawn), for which the “hERG current change (%, negative = inhibition) at 10uM” value is -24.9%.

Consider `CCOC(=O)C1=C(c2cccc(Oc3ccccc3)c2)NC(=S)NC1C` (stereo not drawn), for which the “hERG current change (%, negative = inhibition) at 10uM” value turned out to be -15.8%. Take `O=C(NCCCO)C(=O)NCC(c1ccc2c(c1)OCO2)N1CCN(c2ccc(F)cc2)CC1` (stereo not drawn): the “hERG current change (%, negative = inhibition) at 10uM” value is -41.4%. For `O=S(=O)(N1CCOCC1)N1CCN(c2ccccc2F)CC1`, the “hERG current change (%, negative = inhibition) at 10uM” value turned out to be -8.17%.

For `CC(=O)Nc1ccc(C(=O)NC(C)c2ccc(-n3ccnc3)cc2)cc1` (stereo not drawn), the “hERG current change (%, negative = inhibition) at 10uM” value is recorded as 7.74%. Next, `COCCN(CC1CCCN(C2Cc3ccccc3C2)C1)C(=O)CCC(C)=O` (stereo not drawn): -6.4%; `CC(C)(C)NC(=O)COC(=O)c1ccc(Cl)cc1O`: 18.8%.

For the molecule `COc1ccc(CCNCc2ccccn2)cc1OC`, the “hERG current change (%, negative = inhibition) at 10uM” value was 0.278%. For the molecule `Cc1ccc(C)c(NC(=S)N(CCc2ccncc2)C(C)C)c1`, the “hERG current change (%, negative = inhibition) at 10uM” value is -42.1%.

Turning to `CCOC(=O)C(C)Sc1nc2c(c(=O)[nH]c(=O)n2C)n1C/C=C(/C)Cl` (stereo not drawn), the “hERG current change (%, negative = inhibition) at 10uM” value is -72.8%. In the case of `Cc1ccccc1CC(=O)N1CCCC(CNC(=O)c2ccc(F)cc2)C1` (stereo not drawn), the “hERG current change (%, negative = inhibition) at 10uM” value was -2%.

`Br.O=C(CN1C2=NCCN2c2ccccc21)c1ccc2c(c1)OCO2`: the “hERG current change (%, negative = inhibition) at 10uM” value was -60.9%. On to `O=C(/C=C/c1cccc(F)c1)NC1CCN(Cc2ccccc2)CC1`, for which the “hERG current change (%, negative = inhibition) at 10uM” value is given as -70.6%.

As for `CCN(CC)CCNCC(=O)Nc1ccc(Oc2ccccc2)cc1`, the “hERG current change (%, negative = inhibition) at 10uM” value is reported as -70.5%. Turning to `CN1CCCC2(CCCN(Cc3nc(Cc4cccc(C(F)(F)F)c4)no3)C2)C1` (stereo not drawn), the “hERG current change (%, negative = inhibition) at 10uM” value came out at -45.2%. Take `CC1CN(c2ccc([N+](=O)[O-])c3cccnc23)CC(C)N1` (stereo not drawn): the “hERG current change (%, negative = inhibition) at 10uM” value is listed as -33.4%. With `COc1ccc(CCNC(=O)C2CC3Cn4c(nc5cc6ccccc6cc54)C3N2C)cc1` (stereo not drawn), the “hERG current change (%, negative = inhibition) at 10uM” value turned out to be -43.7%. With `O=C(NCCO)/C(=C/c1ccc(Br)cc1)NC(=O)c1cccs1` the figure was -14%. Turning to `CCOC(=O)c1oc2ccccc2c1NC(=O)c1cc(OC)cc(OC)c1`, the “hERG current change (%, negative = inhibition) at 10uM” value is reported as 7.29%. Next, `COCCNC(=O)c1cccc(OC2CCN(Cc3ccc(Cl)c(F)c3)CC2)c1`: -37.5%.

As to `Br.CCn1c(=N)n(CC(=O)c2ccco2)c2ccccc21`, the “hERG current change (%, negative = inhibition) at 10uM” value was -3.75%. `Cc1cccc(NC(=O)CN2C(=O)/C(=C3\SC(=S)N(CC4CCCO4)C3=O)c3ccccc32)c1` (stereo not drawn): the “hERG current change (%, negative = inhibition) at 10uM” value is on record as 12.9%. With `O=C(C1CCCCC1)N1CCC(CO)(Cc2ccccc2Cl)CC1` the figure was -15.3%; with `CC1CN(S(=O)(=O)c2ccc(C(=O)N(CCCN(C)C)c3nc4c(Cl)cccc4s3)cc2)CC(C)O1.Cl` (stereo not drawn), -36.7%. Consider `COc1cc2c(cc1OC)CN(c1nc(CN3CCOCC3)nc3sc4c(c13)CCC(C)C4)CC2` (stereo not drawn), for which the “hERG current change (%, negative = inhibition) at 10uM” value was -67.5%. Turning to `S=C(NCc1ccc2c(c1)OCO2)NC1CCN(Cc2ccccc2)CC1`, the “hERG current change (%, negative = inhibition) at 10uM” value came to 20.6%. `CCN(CC)S(=O)(=O)c1ccc(N(C)Cc2cccnc2)nc1`: the “hERG current change (%, negative = inhibition) at 10uM” value was found to be -15.2%. With `CCN(CC(=O)N1CCCC1)S(=O)(=O)c1ccc(Br)cc1`, the “hERG current change (%, negative = inhibition) at 10uM” value was 13.5%. With `Cc1cccc(NC(=O)CCN2CC(C)CC(C)C2)c1.Cl` (stereo not drawn) the figure was -49.2%; with `O=C(CCCOc1ccccc1)N1CCc2ccccc2C1`, 0.877%.

Consider `Cc1cc(C)c(S(=O)(=O)N2CCCOC2CNC(=O)C(=O)NCc2cccs2)c(C)c1` (stereo not drawn), for which the “hERG current change (%, negative = inhibition) at 10uM” value was -8.31%. For `COc1ccccc1NC(=O)Cn1c(C)cc(=O)c2cccc(OC)c21`, the “hERG current change (%, negative = inhibition) at 10uM” value turned out to be -33.3%. `O=C(NC1CCCC1)C(c1ccncc1)N(Cc1ccco1)C(=O)c1ccc(-c2ccccc2)[nH]1` (stereo not drawn): the “hERG current change (%, negative = inhibition) at 10uM” value was 1.38%.

Regarding `CO/N=C/c1ccc(N2CCCC2)c([N+](=O)[O-])c1`, the “hERG current change (%, negative = inhibition) at 10uM” value is listed as -1.34%. With `CN(C(=O)CN1CC=C(c2ccccc2)CC1)c1c(N)n(Cc2ccccc2)c(=O)[nH]c1=O`, the “hERG current change (%, negative = inhibition) at 10uM” value is 25.8%. `Cc1ccc(S(=O)(=O)N2C(=O)/C(=C3\SC(=S)NC3=O)c3ccccc32)cc1`: the “hERG current change (%, negative = inhibition) at 10uM” value is 10%. Next, `CC(C)Cc1nc(SCc2cccnc2)c2c(=O)n(C)c(=O)n(C)c2n1`: -8.32%. In the case of `CCc1nc(N2CCN(C(=O)c3ccccc3)CC2)c(C#N)c2c1COC(C)(C)C2`, the “hERG current change (%, negative = inhibition) at 10uM” value turned out to be -46.5%.

With `c1ccc(CCN2CCC(N3CCN(c4ccccc4)CC3)CC2)cc1`, the “hERG current change (%, negative = inhibition) at 10uM” value was -66.4%. As to `NS(=O)(=O)c1ccc(CCNS(=O)(=O)c2cccc(C(=O)O)c2)cc1`, the “hERG current change (%, negative = inhibition) at 10uM” value is reported as 15.9%.

`CCN(Cc1ccncc1)C(=O)c1ccco1`: the “hERG current change (%, negative = inhibition) at 10uM” value was -73.5%. Take `COc1ccccc1CNC(=S)Nc1ccc2nc(N3CCN(C)CC3)cc(C)c2c1`: the “hERG current change (%, negative = inhibition) at 10uM” value was found to be -1.77%. With `Cn1c(C(C#N)/C(=N\S(=O)(=O)c2cccs2)c2ccccc2)nc2ccccc21` (stereo not drawn) the figure was 2.46%.

Turning to `O=C(N/C(=C/c1cccc([N+](=O)[O-])c1)C(=O)N1CCCCC1)c1ccco1`, the “hERG current change (%, negative = inhibition) at 10uM” value is -2.24%. In the case of `COc1ccccc1CN(C)C(=O)c1cccc(S(=O)(=O)N2CCc3ccccc3C2)c1`, the “hERG current change (%, negative = inhibition) at 10uM” value is given as -4.08%. With `COc1ccc(S(=O)(=O)N2CCOC2CNC(=O)C(=O)NCc2ccccn2)cc1C` (stereo not drawn), the “hERG current change (%, negative = inhibition) at 10uM” value is 11.6%. Next, `CCC(C)[C@H](NC(=O)N1CCC(Cc2ccccc2)CC1)C(=O)O` (stereo partly drawn): 15.2%. With `OCCC1CCCCN1CC(O)COCc1ccc(Cl)cc1` (stereo not drawn) the figure was -7.29%.

Regarding `COC(=O)c1ccc(C(=O)OC)c(NC(=S)N2CCN(C)CC2)c1`, the “hERG current change (%, negative = inhibition) at 10uM” value came to 20.4%.

With `COc1ccc(N/C(N)=N/c2nc(CSc3ccc(Cl)cc3)cc(=O)[nH]2)cc1`, the “hERG current change (%, negative = inhibition) at 10uM” value is on record as 17.5%. With `CC(=O)Oc1cc2c(C(=O)NCCCN3CCOCC3)c(C)oc2c2ccccc12` the figure was -18.2%; with `COc1ccc(CN2CCN(c3ccccn3)CC2)cc1OCc1ccccc1`, -67.9%. In the case of `CSc1ccc(C(=O)C2CCCN(CCCn3cccn3)C2)cc1` (stereo not drawn), the “hERG current change (%, negative = inhibition) at 10uM” value is -76.8%. As for `O=C(O)C1CCCC2CN3CCc4c([nH]c5ccccc45)C3C(O)C21` (stereo not drawn), the “hERG current change (%, negative = inhibition) at 10uM” value stood at 13.7%.
